Screening results: PubChem BioAssay, National Center for Advancing Translational Sciences (NCATS)
Hits are enriched below; roughly 9.3% of the tested compounds scored in any of these assays.
Vaccinia Venus: vaccinia inhibition (Venus reporter). Vaccinia virus Venus reporter expression, fluorescence. 330,000 tested, 0.46% active. Potency, µM (series often up to 36.5 µM), for inactives: at the highest dose activity change, negative = inhibition, hits mostly inhibitors; calls by dose curve; tested in A549 cells; further: potency means the concentration at half of the fitted maximal effect; nearly all actives have a fitted effect of over 30% in size
HCMV antiviral: human cytomegalovirus inhibition. HFF cells, HCMV-luciferase reporter, 72 h; hits give low values. activity change, negative = inhibition, % at 57.5 µM. 410,000 tested, 4.5% active; in the data active means activity change below about -60%; inconclusive means no clear call, values can overlap the other calls; inactive means above about -39%
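Compounds were evaluated in HFFs infected with an HCMV luciferase reporter virus (MOI 1 PFU/cell). Luciferase in lysates collected 72 h post infection served as the replication measure.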
FMDV antiviral: blocks foot and mouth disease virus; FMDV antiviral cell-based qHTS; Potency, µM (doses to about 57.9 µM), for the others: at the highest dose activity change, negative = inhibition, usual class: inhibitors; 410,000 tested, 1.2% active; calls by dose curve; tested in HEK293T cells; further: read-out not given here; potency means the concentration at half of the fitted maximal effect; nearly all actives have a fitted effect of over 45% in size
Sm TGR block: blocks Schistosoma mansoni thioredoxin glutathione reductase; purified TGR, DTNB reduction, TNB absorbance 405 nm; Potency, µM (series often up to 114 µM), for inactives: at the highest dose activity change, negative = inhibition, actives largely listed as inhibitors; Q962Y6; 360,000 tested, 3% active; further: potency means the concentration at half of the fitted maximal effect; nearly all actives have a fitted effect of over 60% in size
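First, TGR (20 nM dispensed) and NADPH were mixed with compound. Second, a 15 min room-temperature incubation followed. Third, further NADPH and then DTNB were added to start the reaction. Finally, TNB absorbance was monitored kinetically.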
Vaccinia mCherry: inhibitors of vaccinia virus infection (mCherry reporter signal); Vaccinia virus mCherry reporter infection, fluorescence; 310,000 tested, 0.63% active; Potency, µM (titrated, usually from 36.5 µM), for inactives: at the highest dose activity change, negative = inhibition, actives largely listed as inhibitors; calls by dose curve; tested in A549 cells; further: potency means the concentration at half of the fitted maximal effect; nearly all actives have a fitted effect of over 35% in size
HCV inh: blocks hepatitis C virus; 340,000 tested, 3.4% active; Huh7.5.1 HCVcc-Cre infection, luciferase reporter, 44 h; Potency, µM (series often up to 41.8 µM), for inactives: at the highest dose activity change, negative = inhibition, actives largely listed as inhibitors; further: potency means the concentration at half of the fitted maximal effect
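1,000 cells/well; 4 h culture; + compound; + HCVcc-Cre (~0.5 moi); 44 h; luciferase substrate, RT 15 min; read 15 sec.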
Numbers without * were called inactive; i = inactive; ? = inconclusive; · = no result given; [ ] = another dose, or the depositor's remark. Unless noted, the call rests on the fitted dose curve; in most records, active means well fitted curve in the direction sought with a large enough effect; inconclusive means small, poorly fitted or top-dose-only effect, or another doubt; inactive means no such curve, though single readings can be large; an effect the other way counts as inactive or inconclusive. On the % scale 0 is the no-effect control and ±100 the full control effect.

SMILES	Vaccinia Venus	HCMV antiviral	FMDV antiviral	Sm TGR block	Vaccinia mCherry	HCV inh
N#Cc1cc2c(nc1Cl)CCC2	·	-2	-3%	1%	·	12%
CC(NS(=O)(=O)c1ccc(Cl)c(Cl)c1)C(=O)Nc1cccnc1 (stereo unspecified)	-10%	-6	-17%	·	i	14%
Oc1cc(O)cc(/C=C/c2ccc(O)c(O)c2)c1	-16%	117	?	22µM*	-25%	0.56µM*
Cc1ccc(N(C)C(=O)c2cc(S(=O)(=O)N3CCCCC3)c[nH]2)cc1	-14%	?	-24%	-14%	i	0%
CCCn1nc([N+](=O)[O-])c(C(C#N)c2nc3ccccc3s2)c(Cl)c1=O (stereo unspecified)	·	-90*	?	1.3µM*	·	?
Cc1cccc(CNC(=O)c2cnn(-c3nccc(-c4ccccc4F)n3)c2C)n1	-1%	·	-8%	·	-10%	·
COc1ccccc1C(=O)NC(=O)COC(=O)CN1C(=O)NC(C)(C)C1=O	-18%	-10	-8%	4%	-1%	12%
O=C(CN(Cc1ccco1)C(=O)c1ccccc1F)Nc1ccccc1C(F)(F)F	·	-15	-9%	-20%	·	4%
Cc1[nH]c2ccc(Cl)cc2c(=O)c1CN1CCCC1	-4%	-3	-7%	28µM*	i	-3%
Cc1ccc(Cl)cc1Nc1nc(-c2sc(NC(=O)C(C)(C)C)nc2C)cs1	-13%	-73*	-22%	3%	?	2%
O=C(Nc1ccccc1F)c1ccc([N+](=O)[O-])s1	?	?	24%	?	-19%	?
Cn1nnc(NC(=S)NC(=O)c2cc3ccccc3o2)n1	·	-9	27%	25µM*	·	5%
CC(C)CC(=O)N1CCN(C(=O)c2ccc(-c3ccccc3)cc2)CC1	·	-16	-27%	-9%	·	-16%
O=C(O)c1cc([N+](=O)[O-])ccc1N1CCCCC1	-14%	-4	-13%	6%	-19%	3%
CCOC(=O)C(N)CSC1CC(=O)N(CCc2ccccc2)C1=O (stereo unspecified)	·	38	-14%	8.9µM*	·	9%
CCOc1ccc(N(CC)S(=O)(=O)c2cc(Br)cc3c2N(C(C)=O)C(C)C3)cc1 (stereo unspecified)	-22%	-63*	11µM*	3%	?	·
C/C(=N/NC(=O)c1ccc(Cl)s1)c1ccc(NC(=O)COc2ccc(Cl)cc2)cc1	-13%	-77*	-16%	-3%	i	13%
O=C(N/N=C/C=C/c1ccc([N+](=O)[O-])cc1)C1COc2ccccc2O1 (stereo unspecified)	-15%	-4	-14%	-10%	-1%	-15%
CCC(=O)OCCNc1cc(Sc2nc3ccccc3s2)c2nonc2c1[N+](=O)[O-]	·	69	25µM*	0.25µM*	·	-28%
NC(=O)c1ccc(-c2ccc(Br)cc2)o1	·	52	48%	40µM*	·	-15%
CCc1ccc(C(=O)Nc2ccc(OC)c(S(=O)(=O)N3CCCCC3)c2)cc1	·	-97*	?	3%	·	4.5µM*
CCCc1cc(C(=O)N2CCCC(C(=O)c3cccc4ccccc34)C2)n(C)n1 (stereo unspecified)	·	0	-14%	-13%	·	?
O=C(c1cc(COc2ccc(-n3cncn3)cc2)on1)N1CCCC1	·	31	-11%	·	·	-17%
Cc1cccn2c(=O)c3cc(C(=O)NCC(C)C)sc3nc12	3%	0	28%	4%	-11%	-22%
Cc1ccc(-n2nnc(-c3cc4ccccc4n3C)n2)cc1	-11%	137	73%	-19%	?	-9%
SMILES	Vaccinia Venus	HCMV antiviral	FMDV antiviral	Sm TGR block	Vaccinia mCherry	HCV inh
CC1Cc2ccccc2N1CC(=O)N(C)c1c(N)n(Cc2ccccc2)c(=O)[nH]c1=O (stereo unspecified)	·	-12	-13%	-21%	·	4%
O=C(c1ccccc1)N1CCN(c2ncnc3c2cnn3-c2ccccc2)CC1	?	21	?	9%	-12%	10µM*
N#C/C(=C\c1ccncc1)C(=O)Nc1ccc(C(=O)O)cc1	·	-99*	-15%	0%	·	13%
COc1ccc(-c2cc(-c3ccc(OC)cc3)[nH]n2)cc1	·	-1	37%	9%[11.4 µM]	·	?
Cc1cc(C)c2nc(NCCCNC(=S)NCCCN(C)C)c(C#N)cc2c1	·	-7	?	4%	·	11µM*
OCC(CO)(CO)N=Cc1cc(Br)ccc1O	·	25	7%	1%[11.4 µM]	·	?
O=C(NC1CCCCC1)C1CCC(=O)N(Cc2cccc(C(F)(F)F)c2)C1 (stereo unspecified)	-9%	-61*	-19%	6%	-3%	-14%
CCOc1ccc(OCC)c(NS(=O)(=O)c2cc(Br)cc3c2N(C(C)=O)C(C)C3)c1 (stereo unspecified)	-4%	-13	50%	2%	-15%	·
Cc1ccc2nsnc2c1NC(=O)c1ccc(-c2cc(Cl)ccc2Cl)o1	-27%	?	?	40µM*	·	?
COc1cc2c3nc4n(c(=O)c3n(CC(=O)NCC3CCCO3)c2cc1OC)CCS4 (stereo unspecified)	-10%	-92*	-12%	141%	i	25%
O=C(NCc1cccnc1)C1c2ccccc2C(=O)N1Cc1ccccc1 (stereo unspecified)	-13%	43	1%	-4%	4%	5%
O=C(Nc1cccc(Cl)c1)OCc1cn(-c2ccccc2)nn1	2%	-15	2.5µM*	3%	-2%	?
C=CCc1ccc(OCC(O)CN2CCN(c3ccccc3)CC2)c(OC)c1 (stereo unspecified)	·	-62*	1%	-36%	·	-30%
COc1ccccc1N1CCN(c2nc(C)nc3c2oc2ccccc23)CC1	·	-82*	28µM*	-9%	·	3.5µM*
O=C(N/N=C/c1ccc([N+](=O)[O-])s1)c1ccccc1Br	11µM*	-77*	·	?	?	11µM*
CCCCOc1ccc(C(=O)NNC(=O)C2C3C=CC(C3)C2C(=O)O)cc1 (stereo unspecified)	·	-60*	11%	-11%	·	-13%
O=C(Nc1ccc(NC(=S)NC(=O)c2ccco2)cc1)c1ccccc1	8%	10	21%	-32%	-10%	?
O=C(Nc1nc2cc3c(cc2s1)OCCO3)c1ccco1	?	-92*	?	-35%	?	?
COc1ccc(Oc2nc(-c3ccccn3)nc3ccccc23)cc1	?	-70*	3%	12%	4.5µM*	13µM*
O=C(N/N=C/c1ccc([N+](=O)[O-])s1)c1ccccc1	?	?	?	-13%	?	?
O=C1CC(N2CCSCC2)C(=O)N1c1ccc(Br)cc1 (stereo unspecified)	·	-37	21%	?	·	-1%
O=C1NC(=O)N(CCc2ccc(F)cc2)C(=O)/C1=C\C=C\c1ccccc1	5%	-33	10µM*	?	-8%	4µM*
O=C(CCSCc1ccccc1Cl)NCc1cccs1	-21%	-5	30%	-3%	-18%	9%
